Data from ChEMBL document CHEMBL3433997, “St. Jude Leishmania screening dataset” (2016).

Columns and labels:
Format in all cases: functional
[1] = molecular target: Solute carrier family 2, facilitated glucose transporter member 1 (Homo sapiens) (UniProt P11166); assay: ST_JUDE_LEISH: Cytotoxicity at 2uM final concentration against transgenic Leishmania Mexicana promastigotes LmGLUT1 that are glucose transport deficient and complemented with the human glucose transporter GLUT1. Activity is measured by DNA content using SYBR green in vitro
Chain of Solute carrier family 2, facilitated glucose transporter member 1 (Homo sapiens) (P11166 whole entry): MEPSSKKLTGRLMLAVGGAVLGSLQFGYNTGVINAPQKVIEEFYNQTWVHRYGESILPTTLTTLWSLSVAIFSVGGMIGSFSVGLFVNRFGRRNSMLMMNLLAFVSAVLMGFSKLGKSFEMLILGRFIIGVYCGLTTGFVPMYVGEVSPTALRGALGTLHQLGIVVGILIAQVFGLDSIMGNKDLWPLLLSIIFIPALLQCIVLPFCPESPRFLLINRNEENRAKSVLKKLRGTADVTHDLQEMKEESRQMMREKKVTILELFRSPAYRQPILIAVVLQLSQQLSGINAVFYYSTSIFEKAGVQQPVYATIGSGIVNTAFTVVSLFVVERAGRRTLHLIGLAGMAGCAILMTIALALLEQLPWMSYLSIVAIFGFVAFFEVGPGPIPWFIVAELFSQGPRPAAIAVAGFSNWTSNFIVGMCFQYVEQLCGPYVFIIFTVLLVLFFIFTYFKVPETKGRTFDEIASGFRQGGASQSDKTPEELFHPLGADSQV

[2] = molecular target: Hexose transporter 1 (Plasmodium falciparum) (UniProt O97467); assay: ST_JUDE_LEISH: Cytotoxicity at 2uM final concentration against transgenic Leishmania Mexicana promastigotes LmPfHT that are glucose transport deficient and complemented with the Plasmodium falciparum hexose transporter. Activity is measured by DNA content using SYBR green in vitro
[3] = molecular target: Glucose transporter (Leishmania mexicana) (UniProt O61059); assay: ST_JUDE_LEISH: Cytotoxicity at 2uM final concentration against transgenic Leishmania Mexicana promastigotes LmGT2 that are glucose transport deficient and complemented with the L. Mexicana glucose transporter 2. Activity is measured by DNA content using SYBR green in vitro

SMILES: CNCCNCc1ccc(-c2ccc(-c3nc4cc(C(F)(F)F)ccc4[nH]3)s2)cc1
- inhibition [1]: 2.21%
- inhibition [2]: 0.84%
- inhibition [3]: 0.73%

SMILES: Cn1ccnc1CNC(=O)c1ccc(-c2ccc(-c3nc4cc(C(F)(F)F)ccc4[nH]3)s2)cc1
- inhibition [1]: 4.17%
- inhibition [2]: 3.3%
- inhibition [3]: 2.03%

SMILES: NC(=O)c1cccc(CNCc2ccc(-c3cccc(-c4nc5ccccc5[nH]4)c3)cc2)c1
- inhibition [1]: 5.8%
- inhibition [2]: 5.87%
- inhibition [3]: 5.4%

SMILES: Cc1cc(NC(=O)c2cccs2)ccc1OC1CCN(Cc2ccc(C#N)cc2)CC1
- inhibition [1]: -0.77%
- inhibition [2]: 1.49%
- inhibition [3]: -0.42%

SMILES: CS(=O)(=O)Nc1cccc(-c2cnc3[nH]cc(-c4ccc(CN)cc4)c3c2)c1
- inhibition [1]: 4.62%
- inhibition [2]: 4.04%
- inhibition [3]: 3.33%

SMILES: COc1ccc(C2SCC(=O)N2CCc2ccc(OC)c(OC)c2)cc1 (stereo unspecified)
- inhibition [1]: 2.35%
- inhibition [2]: 1.37%
- inhibition [3]: 2.36%

SMILES: NC1CCN(CCNCc2cccc(-c3ccc(-c4nc5cc(F)ccc5[nH]4)cc3)c2)C1 (stereo unspecified)
- inhibition [1]: 7.06%
- inhibition [2]: 11.1%
- inhibition [3]: 6.13%

SMILES: O=C(Nc1nc2cc(S(=O)(=O)NCCCN3CCOCC3)ccc2n1CCCn1ccnc1)c1ccc(Cl)cc1
- inhibition [1]: 5.51%
- inhibition [2]: 5.43%
- inhibition [3]: 4.2%

SMILES: Oc1ccc(Nc2nc(NCc3ccccc3)c3ccccc3n2)cc1
- inhibition [1]: 30.1%
- inhibition [2]: 27.1%
- inhibition [3]: 10.6%

SMILES: Cc1cccc2nc(-c3ccc(-c4cccc(NC(=O)C(C)CN(C)C)c4)s3)[nH]c12 (stereo unspecified)
- inhibition [1]: -0.15%
- inhibition [2]: 1.85%
- inhibition [3]: 0.27%

SMILES: CC(=O)c1c(Nc2c(C)cc(C)cc2C)oc(C)cc1=O
- inhibition [1]: 3.7%
- inhibition [2]: 5.4%
- inhibition [3]: 3.1%

SMILES: CCOc1c(CNCCCNc2cc(O)c3ccccc3n2)cc(I)cc1OC
- inhibition [1]: -0.3%
- inhibition [2]: -1.22%
- inhibition [3]: 1.41%

SMILES: Cc1nc(N/C=C/c2ccc(O)cc2)cc(N2CCCC2)n1
- inhibition [1]: 8.44%
- inhibition [2]: 6.81%
- inhibition [3]: 7.13%

SMILES: Nc1ncc(-c2cn[nH]c2)cc1-c1nc2ccc(Cl)cc2[nH]1
- inhibition [1]: 2.56%
- inhibition [2]: 3.75%
- inhibition [3]: 3.89%

SMILES: CC(=O)N(C)C1CCN(Cc2cccc(-c3ccc(-c4nc5cc(C(F)(F)F)ccc5[nH]4)cc3)c2)C1 (stereo unspecified)
- inhibition [1]: 2.39%
- inhibition [2]: -4.29%
- inhibition [3]: 3.1%

SMILES: CCCCCCCc1c(C)nc2cccc(OC)c2c1O
- inhibition [1]: 47.3%
- inhibition [2]: 59.4%
- inhibition [3]: 33.9%

SMILES: Cc1csc(-c2ncc(OC[C@@H](N)Cc3ccccc3)cc2-c2ccc3[nH]nc(C)c3c2)c1
- inhibition [1]: 2.54%
- inhibition [2]: 0.85%
- inhibition [3]: -0.58%
